# Rows were chosen to be rich in hits. Some 12% of all compounds tested hit in one or more screens of this group.
# BAZ2B block: qHTS Assay for Inhibitors of BAZ2B | AlphaScreen BAZ2B-H3K14Ac peptide displacement | 360,000 tested, 4.4% active | Bromodomain adjacent to zinc finger domain protein 2B (Homo sapiens), Q9UIF8 | Potency, µM (doses to about 114 µM), usual class: inhibitors; also: nearly all actives have a fitted effect of over 60% in size
#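 BAZ2B 50 nM plus b-H3(5-23)K14Ac 50 nM, PBS pH 7.4/0.01% Tween-20, 30 min RT; compound added (max 110 uM), 30 min RT; streptavidin donor/Ni-chelate acceptor beads 10 ug/mL final, 20 min dark; AlphaScreen read.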
# JMJD2A Tudor: qHTS Assay for Inhibitors of JMJD2A-Tudor Domain | Lysine-specific demethylase 4A (Homo sapiens), O75164 | AlphaScreen JMJD2A-Tudor / H3K4me3 peptide binding | Potency, µM (series often up to 114 µM), hits mostly inhibitors | 390,000 tested, 4.4% active; also: nearly all actives have a fitted effect of over 50% in size
# PLK1 PBD block: qHTS for Inhibitors of PLK1-PDB (polo-like kinase 1 - polo-box domain): Primary Screen | Serine/threonine-protein kinase PLK1 (Homo sapiens), P53350 | Plk1 PBD binding of FITC phosphopeptide, fluorescence polarization | Potency, µM, actives largely listed as inhibitors | 360,000 tested, 2.8% active; also: series mostly up to about 57 µM; nearly all actives have a fitted effect of over 65% in size
# G9a inh: qHTS Assay for Inhibitors of Histone Lysine Methyltransferase G9a; AID 504332, 2011; 350,000 tested, 8.8% active; G9a H3K9 monomethylation, AlphaScreen, 2 h; Potency, µM (highest dose often 102 µM), actives largely listed as inhibitors; Histone-lysine N-methyltransferase EHMT2 (Homo sapiens), Q96KQ7; also: nearly all actives have a fitted effect of over 75% in size
# Target sequence (Q96KQ7 913-1193 limits assumed): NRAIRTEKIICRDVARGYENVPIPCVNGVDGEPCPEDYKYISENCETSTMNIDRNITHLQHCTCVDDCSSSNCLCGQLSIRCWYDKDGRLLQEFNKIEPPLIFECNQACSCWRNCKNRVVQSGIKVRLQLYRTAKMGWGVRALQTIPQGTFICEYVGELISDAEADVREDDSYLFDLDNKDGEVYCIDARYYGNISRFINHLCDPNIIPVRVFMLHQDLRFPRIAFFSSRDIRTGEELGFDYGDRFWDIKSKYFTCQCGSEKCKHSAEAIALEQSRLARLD
#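 G9a (20 nM) was preincubated 15 min with compound, then reacted 2 h at room temperature with 500 nM biotin-H3K9 peptide and 20 µM SAM. Monomethyl-H3K9 detected by AlphaScreen using anti-H3K9me1 antibody.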
# Sfp inh: qHTS Assay for Inhibitors of Bacillus subtilis Sfp phosphopantetheinyl transferase (PPTase); Biochemical Sfp PPTase activity, qHTS; Potency, µM, actives largely listed as inhibitors; 4'-phosphopantetheinyl transferase ffp (Bacillus subtilis), Q9F4F7; 310,000 tested, 3.5% active;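 also: the enzyme is Sfp with the accession as filed and its product quenches rhodamine fluorescence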
#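 Fluorescence-quenching assay: 15 nM Sfp-PPTase preincubated 15 min at room temperature with compound, then 5 uM rhodamine-CoA and 12.5 uM BHQ-2-labelled YbbR peptide added. Fluorescence (ex 525/em 598 nm) read at start and after 30 min; difference gives rate.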
# HP1b binding inh: HTS for Inhibitors of HP1-beta Chromodomain Interactions with Methylated Histone Tails | Chromobox protein homolog 1 (Homo sapiens), P83916 | AlphaScreen HP1-beta / biotin-H3K9me3 peptide binding | 390,000 tested, 0.56% active | AID 540317, 2011 | Potency, µM (titrated, usually from 114 µM), hits mostly inhibitors; also: nearly all actives have a fitted effect of over 70% in size
# Target sequence (P83916 whole entry, looked up): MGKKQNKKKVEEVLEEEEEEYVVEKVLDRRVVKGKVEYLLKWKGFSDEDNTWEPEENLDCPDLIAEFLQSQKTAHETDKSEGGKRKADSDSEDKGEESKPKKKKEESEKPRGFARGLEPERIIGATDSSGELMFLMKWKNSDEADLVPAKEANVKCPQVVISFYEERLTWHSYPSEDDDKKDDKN
#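 AlphaScreen: HP1-beta (50 nM) preformed 30 min with biotin-H3(1-18)K9me3 peptide (50 nM) in PBS pH 7.4, 0.01% Tween-20. Compound added for 30 min at RT, then streptavidin donor/nickel chelate acceptor beads (10 ug/mL) for 30 min.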
# A number is an active result; – = inactive; ? = inconclusive; · = no result shown; [ ] = dose if it differs, or a comment. Calls follow the shape of the dose curve; as a rule, active = well fitted curve in the direction sought with a large enough effect; inconclusive = small, poorly fitted or top-dose-only effect, or another doubt; inactive = no such curve, though single readings can be large; an effect the other way counts as inactive or inconclusive.
SMILES,BAZ2B block,JMJD2A Tudor,PLK1 PBD block,G9a inh,Sfp inh,HP1b binding inh
O=C1NC(=S)N/C1=C/c1cccnc1,–,–[11.4 µM],23.8µM,?,–,–
CC(=O)C(Cc1ccccc1)NC(=O)CN1CCc2ccccc2C1 (configuration not stated),–,–,–,–,–,–
O=C(CN1CCN(S(=O)(=O)c2ccc3c(c2)OCCO3)CC1)Nc1cccc(F)c1,–,–,–,56µM,·,–
Cc1cc(Cl)c(OCCCCNC(C)(C)C)c(Br)c1,?,·,·,8.9µM,–,·
COc1ccc(C(=O)Nc2ccccc2C(=O)NC(Cc2ccc(O)cc2)C(=O)NNC(=O)c2ccncc2)cc1 (configuration not stated),?,–,–,1.4µM,–,–
Cc1cccc(N2CCN(c3ccc4cc(S(=O)(=O)N5CCCCC5)ccc4n3)CC2C)c1 (configuration not stated),–,?,–,25µM,–,–
NC(=N\N=Cc1ccccc1)/C(N)=N/N=Cc1ccccc1,·,–,–,·,·,–
CC1(c2nc3ccccc3cc2C#N)OCCO1,·,·,–,·,·,·
CN(C)c1ccc(C=c2c3ccccc3n3c2cc(-c2ccc(Cl)cc2)[n+]3C)cc1,·,45µM,30µM,·,·,13µM
Cc1cc(/C=C(/C#N)c2nc3ccccc3[nH]2)c(C)n1-c1ccccc1C(=O)O,50µM,–,–,32µM,–,–
CCC(=O)OCCNc1cc(Sc2nccn2C)c2nonc2c1[N+](=O)[O-],–,–,2.12µM,?,?,–
CC(=O)c1sc2nc(-c3ccc(C)cc3)c3c(c2c1N)CCCC3,–,–,–,–,35µM,–
Cc1cc(C)cc(Cn2ncc3c4sc(C)cc4n(C)c3c2=O)c1,·,–,·,·,·,·
O=CC(O)C1OC(=O)C(O)C1O (configuration not stated),·,22.4µM,?,·,·,?
NC(=S)NN=C1CCC2(CCCCC2)CC1,·,–,–,·,·,–
O=C(CSc1nccn1Cc1ccc(Cl)cc1)Nc1ccc2c(c1)OCCO2,?,50µM,·,?,·,–
Cc1ccc(Oc2ccc(OCC(=O)NC3CCS(=O)(=O)C3)cc2)cc1 (configuration not stated),–,–,–,–,–,–
Cc1ccc(/C=C(\C#N)c2nc(-c3cc4c(ccc5ccccc54)oc3=O)cs2)cc1,–,–,·,–,·,–
COc1ccc(Br)cc1S(=O)(=O)N1CCN(S(=O)(=O)c2ccc3c(c2)OCCO3)CC1,·,–,·,·,·,·
COc1ccc(Nc2nc(N)c(C(=O)c3ccc(OC)cc3)s2)cc1,–,?,–,?,–,–
COC(=O)N1CCCCC1c1cc(C(=O)Nc2ccccc2Cl)no1 (configuration not stated),·,·,–,·,·,·
COc1ccc(C(=O)C2CCCN(C(=O)CCc3ccccn3)C2)c(C)c1 (configuration not stated),–,–,–,–,–,–
N#Cc1ccccc1OCC(=O)NC1CCCCC1,·,–,–,·,·,–
C=CCn1c(CCSCc2ccccc2)n[nH]c1=S,–,15.8µM,–,7.08µM,–,–
COc1ccc(CCNc2ncnc3c2c(C)c(C)n3CCO)cc1OC,–,?,26.7µM,–,–,–
SMILES,BAZ2B block,JMJD2A Tudor,PLK1 PBD block,G9a inh,Sfp inh,HP1b binding inh
Cn1nc([N+](=O)[O-])nc1Oc1ccccc1F,–,?,23.8µM,–[12.7 µM],–,–
N#Cc1ccc(CSc2ccc(S(=O)(=O)N3CCCCCC3)cn2)cc1,–,–,–,–,·,–
Cc1ccc(Cl)cc1Nc1nn2c(=O)c3ccc(C(=O)NC4CCCCC4)cc3nc2s1,–,–,·,–,·,–
COc1cc2c(cc1OC)CN(C1CC(=O)N(c3c(C)cccc3C)C1=O)CC2 (configuration not stated),–,–,–,79µM,–,–
Cc1ccc2[nH]c3c(c2c1)CN(C(=O)CN1CCN(c2ccccn2)CC1)CC3,50µM,–,–,20µM,–,–
COc1ccccc1OC(C)C(=O)Nc1ccc(S(=O)(=O)N2CCN(C)CC2)cc1 (configuration not stated),–,–,–,–,–,–
CCC1(C)Cc2c(sc3nc(NC)n(C)c(=O)c23)CO1 (configuration not stated),?,?,–,31.6µM,?,–
Cc1ccc(N2CC(c3nnc(Cc4ccc(F)cc4Cl)o3)CC2=O)cc1 (configuration not stated),–,–,·,–,·,–
O=C(CSc1nnc(-c2ccc(S(=O)(=O)N3CCCC3)cc2)o1)NCc1ccco1,50.1µM,–,–,?,?,–
CCCCn1c(N)c(N(CCOC)C(=O)C2CC(=O)N(Cc3ccc(C)cc3)C2)c(=O)[nH]c1=O (configuration not stated),–,–,–,50µM,·,–
CC(=O)CSc1nnc(CN2C(=O)CSc3ccc(C(F)(F)F)cc32)n1C,–,–,–,45µM,–,–
COc1ccc(CN2CCC3CC2c2cc(Cl)ccc23)cc1 (configuration not stated),·,–,–,·,·,?
CC(OC(=O)CCN1C(=O)c2cccc([N+](=O)[O-])c2C1=O)C(=O)Nc1cc(Cl)cc(Cl)c1 (configuration not stated),–,–,–,25µM,–,–
CN1CCN(C(=O)c2cc([N+](=O)[O-])ccc2Cl)CC1,–,–,–,50µM,–,–
Cc1ccc(CNC(=O)Cc2nc3nc(C)cc(C)n3n2)cc1,–,–,–,–,–,–
COc1ccccc1-c1cncnc1NCCN1CCOCC1,·,·,·,·,–,·
CCn1c(C(=O)NCc2ccc(OC)cc2)cc2sc(Cl)cc21,–,–,·,–,·,–
COc1cccc(NC(=O)Cn2c(=O)ccc3cc(S(=O)(=O)N4CCC(C)CC4)ccc32)c1,–,–,·,–,·,–
CCc1ccccc1NC(=S)Nn1cnnc1,–,·,·,10µM,35.5µM,·
CC1(C(=O)NS(=O)(=O)c2cccc(OC(F)F)c2)CCN1C(=O)Cc1cccs1 (configuration not stated),·,·,–,·,·,·
Cc1c(C)c2cc(Cl)c(OCc3nn[nH]n3)cc2oc1=O,?,–,–,?,79.4µM,–
CCOc1ccc(S(=O)(=O)N(C(C)=O)c2ccc3oc(C)c(C(=O)OC)c3c2)cc1,–,–,·,–,·,–

# Bioassay records (PubChem)
